The test system of one assay is BUB1. Also noted: species or system human, MV4-11 + K-562 + COLO205 + SK-N-BE2 + OVCAR-8. Conditions: read-out: apparent Kd; compound concentrations: 100 nM and 1000 nM (sheet 'Samples'), CATDS: 2.1802873020005002E-2; n = 1.
A further assay has as its system CDC42BPA. Also noted: species or system human, MV4-11 + K-562 + COLO205 + SK-N-BE2 + OVCAR-8. Conditions: read-out: apparent Kd; compound concentrations: 100 nM and 1000 nM (sheet 'Samples'), CATDS: 2.9689579346921902E-2; n = 1.
In another assay the test system is CDC42BPB. Also noted: species or system human, MV4-11 + K-562 + COLO205 + SK-N-BE2 + OVCAR-8. The note with it: read-out: apparent Kd; compound concentrations: 100 nM and 1000 nM (sheet 'Samples'), CATDS: 2.9604428475736501E-2; n = 1.
A further assay concerns CDC42BPG. Set-up: species or system human, MV4-11 + K-562 + COLO205 + SK-N-BE2 + OVCAR-8. Conditions: read-out: apparent Kd; compound concentrations: 100 nM and 1000 nM (sheet 'Samples'), CATDS: 3.5199852415490701E-2; n = 1.
Another assay deals with CDC7. Set-up: species or system human, MV4-11 + K-562 + COLO205 + SK-N-BE2 + OVCAR-8. Conditions: read-out: apparent Kd; compound concentrations: 100 nM and 1000 nM (sheet 'Samples'), CATDS: 2.6746378417374699E-2; n = 1.
Another assay has as its system CDK4. Also noted: species or system human, MV4-11 + K-562 + COLO205 + SK-N-BE2 + OVCAR-8. Conditions: read-out: apparent Kd; compound concentrations: 100 nM and 1000 nM (sheet 'Samples'), CATDS: 2.4664855297043799E-2; n = 1.
Another assay relates to CLK4. Also noted: species or system human, MV4-11 + K-562 + COLO205 + SK-N-BE2 + OVCAR-8. The note with it: read-out: apparent Kd; compound concentrations: 100 nM and 1000 nM (sheet 'Samples'), CATDS: 2.52027212323017E-2; n = 1.
In another assay the test system is DYRK1A. Set-up: species or system human, MV4-11 + K-562 + COLO205 + SK-N-BE2 + OVCAR-8. The note with it: read-out: apparent Kd; compound concentrations: 100 nM and 1000 nM (sheet 'Samples'), CATDS: 2.7886290868283401E-2; n = 1.
Another assay deals with GSK3A. Also noted: species or system human, MV4-11 + K-562 + COLO205 + SK-N-BE2 + OVCAR-8. The note with it: read-out: apparent Kd; compound concentrations: 100 nM and 1000 nM (sheet 'Samples'), CATDS: 3.2478486549428802E-2; n = 1.
The next assay concerns GSK3B. Also noted: species or system human, MV4-11 + K-562 + COLO205 + SK-N-BE2 + OVCAR-8. Conditions: read-out: apparent Kd; compound concentrations: 100 nM and 1000 nM (sheet 'Samples'), CATDS: 2.76286010769239E-2; n = 1.
In another assay the test system is NNT. Also noted: species or system human, MV4-11 + K-562 + COLO205 + SK-N-BE2 + OVCAR-8. Conditions: read-out: apparent Kd; compound concentrations: 100 nM and 1000 nM (sheet 'Samples'), CATDS: 2.2589714418096801E-2; n = 1.
Another assay concerns PIM1. Set-up: species or system human, MV4-11 + K-562 + COLO205 + SK-N-BE2 + OVCAR-8. Conditions: read-out: apparent Kd; compound concentrations: 100 nM and 1000 nM (sheet 'Samples'), CATDS: 3.4638112150075201E-2; n = 1.
A further assay deals with PKN1. Also noted: species or system human, MV4-11 + K-562 + COLO205 + SK-N-BE2 + OVCAR-8. Conditions: read-out: apparent Kd; compound concentrations: 100 nM and 1000 nM (sheet 'Samples'), CATDS: 6.9293964383533801E-2; n = 1.
The next assay concerns PKN2. Also noted: species or system human, MV4-11 + K-562 + COLO205 + SK-N-BE2 + OVCAR-8. The note with it: read-out: apparent Kd; compound concentrations: 100 nM and 1000 nM (sheet 'Samples'), CATDS: 0.13828274878435901; n = 1.
The subject of another assay is PKN3. Set-up: species or system human, MV4-11 + K-562 + COLO205 + SK-N-BE2 + OVCAR-8. The note with it: read-out: apparent Kd; compound concentrations: 100 nM and 1000 nM (sheet 'Samples'), CATDS: 2.6445492378014E-2; n = 1.
The next assay has as its system PRKACA. Set-up: species or system human, MV4-11 + K-562 + COLO205 + SK-N-BE2 + OVCAR-8. Conditions: read-out: apparent Kd; compound concentrations: 100 nM and 1000 nM (sheet 'Samples'), CATDS: 2.2371204771335199E-2; n = 1.
In the next assay the test system is PRKCA. Also noted: species or system human, MV4-11 + K-562 + COLO205 + SK-N-BE2 + OVCAR-8. The note with it: read-out: apparent Kd; compound concentrations: 100 nM and 1000 nM (sheet 'Samples'), CATDS: 3.9494099322939E-2; n = 1.
The next assay concerns PRKCB. Set-up: species or system human, MV4-11 + K-562 + COLO205 + SK-N-BE2 + OVCAR-8. The note with it: read-out: apparent Kd; compound concentrations: 100 nM and 1000 nM (sheet 'Samples'), CATDS: 4.76963750103866E-2; n = 1.
A further assay relates to PRKCD. Set-up: species or system human, MV4-11 + K-562 + COLO205 + SK-N-BE2 + OVCAR-8. The note with it: read-out: apparent Kd; compound concentrations: 100 nM and 1000 nM (sheet 'Samples'), CATDS: 6.0948363535237499E-2; n = 1.
A further assay deals with PRKCI. Set-up: species or system human, MV4-11 + K-562 + COLO205 + SK-N-BE2 + OVCAR-8. Conditions: read-out: apparent Kd; compound concentrations: 100 nM and 1000 nM (sheet 'Samples'), CATDS: 3.5414471461485103E-2; n = 1.
Another assay concerns PRKCQ. Set-up: species or system human, MV4-11 + K-562 + COLO205 + SK-N-BE2 + OVCAR-8. The note with it: read-out: apparent Kd; compound concentrations: 100 nM and 1000 nM (sheet 'Samples'), CATDS: 2.3037545247832199E-2; n = 1.
Another assay deals with PRKG1. Also noted: species or system human, MV4-11 + K-562 + COLO205 + SK-N-BE2 + OVCAR-8. The note with it: read-out: apparent Kd; compound concentrations: 100 nM and 1000 nM (sheet 'Samples'), CATDS: 3.8596421043345E-2; n = 1.
The test system of the next assay is PRKX;PRKY. Also noted: species or system human, MV4-11 + K-562 + COLO205 + SK-N-BE2 + OVCAR-8. The note with it: read-out: apparent Kd; compound concentrations: 100 nM and 1000 nM (sheet 'Samples'), CATDS: 4.0324961931199298E-2; n = 1.
A further assay has as its target Q6ZSR9 (human, UniProt Q6ZSR9). Set-up: species or system MV4-11 + K-562 + COLO205 + SK-N-BE2 + OVCAR-8. The note with it: read-out: apparent Kd; compound concentrations: 100 nM and 1000 nM (sheet 'Samples'), CATDS: 2.23637013148167E-2; n = 1.
The next assay relates to ROCK1. Also noted: species or system human, MV4-11 + K-562 + COLO205 + SK-N-BE2 + OVCAR-8. Conditions: read-out: apparent Kd; compound concentrations: 100 nM and 1000 nM (sheet 'Samples'), CATDS: 0.20486846489085001; n = 1.
For another assay, the system named is ROCK2. Set-up: species or system human, MV4-11 + K-562 + COLO205 + SK-N-BE2 + OVCAR-8. The note with it: read-out: apparent Kd; compound concentrations: 100 nM and 1000 nM (sheet 'Samples'), CATDS: 0.25564914108925302; n = 1.
For another assay, the system named is RPS6KA3. Also noted: species or system human, MV4-11 + K-562 + COLO205 + SK-N-BE2 + OVCAR-8. The note with it: read-out: apparent Kd; compound concentrations: 100 nM and 1000 nM (sheet 'Samples'), CATDS: 2.2411381111350701E-2; n = 1.
Another assay concerns RPS6KA4. Also noted: species or system human, MV4-11 + K-562 + COLO205 + SK-N-BE2 + OVCAR-8. Conditions: read-out: apparent Kd; compound concentrations: 100 nM and 1000 nM (sheet 'Samples'), CATDS: 2.93060004016619E-2; n = 1.
A further assay deals with RPS6KA5. Also noted: species or system human, MV4-11 + K-562 + COLO205 + SK-N-BE2 + OVCAR-8. Conditions: read-out: apparent Kd; compound concentrations: 100 nM and 1000 nM (sheet 'Samples'), CATDS: 7.09289008095534E-2; n = 1.
Another assay concerns RPS6KB1. Also noted: species or system human, MV4-11 + K-562 + COLO205 + SK-N-BE2 + OVCAR-8. Conditions: read-out: apparent Kd; compound concentrations: 100 nM and 1000 nM (sheet 'Samples'), CATDS: 3.4363243173278199E-2; n = 1.
A further assay has as its system AURKB. Also noted: species or system human, MV4-11 + K-562 + COLO205 + SK-N-BE2 + OVCAR-8. The note with it: read-out: apparent Kd; compound concentrations: 100 nM and 1000 nM (sheet 'Samples'), CATDS: 0.35952241449560002; n = 1.
Another assay has as its system EIF2AK1. Also noted: species or system human, MV4-11 + K-562 + COLO205 + SK-N-BE2 + OVCAR-8. Conditions: read-out: apparent Kd; compound concentrations: 100 nM and 1000 nM (sheet 'Samples'), CATDS: 0.39682644993145699; n = 1.
The next assay relates to STK4. Also noted: species or system human, MV4-11 + K-562 + COLO205 + SK-N-BE2 + OVCAR-8. The note with it: read-out: apparent Kd; compound concentrations: 100 nM and 1000 nM (sheet 'Samples'), CATDS: 0.27037703695169801; n = 1.

These results are taken from paper PMC11062922 (Nature Chemical Biology, 2023).

Chain of Q6ZSR9 (Q6ZSR9 whole entry, looked up): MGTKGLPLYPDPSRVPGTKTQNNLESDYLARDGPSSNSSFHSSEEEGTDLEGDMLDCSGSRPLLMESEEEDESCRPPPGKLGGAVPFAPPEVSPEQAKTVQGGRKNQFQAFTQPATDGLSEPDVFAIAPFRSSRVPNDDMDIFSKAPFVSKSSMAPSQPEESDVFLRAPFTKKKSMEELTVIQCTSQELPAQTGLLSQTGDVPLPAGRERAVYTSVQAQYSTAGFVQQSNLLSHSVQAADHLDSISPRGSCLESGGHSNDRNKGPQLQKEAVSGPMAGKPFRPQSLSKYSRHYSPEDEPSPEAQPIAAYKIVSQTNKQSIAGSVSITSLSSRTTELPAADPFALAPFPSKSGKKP

As for `CCn1c(-c2nonc2N)nc2cncc(C(=O)NCCNC)c21` [GW876790X], the potency estimated from few doses in the assay with BUB1 is 2400 nM; in the assay on CDC42BPA, 783 nM; with CDC42BPB it was 790 nM; with CDC42BPG, 498 nM; in the assay on CDC7 it was 1080 nM; with CDK4 it was 1430 nM. For the same compound, the potency estimated from few doses in the assay on CLK4 is 1320 nM; in the assay with DYRK1A, 944 nM; in the assay with GSK3A, 612 nM; in the assay on GSK3B it was 971 nM; in the assay on NNT, 2030 nM; with PIM1 it was 519 nM. The potency estimated from few doses was 118 nM in the assay with PKN1; 35.1 nM in the assay on PKN2; 1120 nM in the assay on PKN3; 2120 nM in the assay on PRKACA; 378 nM with PRKCA; 249 nM in the assay on PRKCB. In addition, the potency estimated from few doses is 152 nM with PRKCD; 491 nM in the assay on PRKCI; 1870 nM with PRKCQ; 399 nM in the assay on PRKG1; 361 nM in the assay with PRKX;PRKY; 2130 nM with Q6ZSR9. Moreover, the potency estimated from few doses in the assay with ROCK1 was 19.1 nM; in the assay on ROCK2, 13.9 nM; in the assay on RPS6KA3, 2110 nM; in the assay with RPS6KA4 it was 813 nM; in the assay with RPS6KA5, 113 nM; in the assay with RPS6KB1, 529 nM.

`Cn1cc(-c2ccc3c(c2)CCN3C(=O)Cc2cccc(F)c2)c2c(N)ncnc21` [GSK2603358A]: the potency estimated from few doses was 1280 nM in the assay with AURKB, 1070 nM with EIF2AK1 and 2430 nM in the assay on STK4.
